Assay outcomes as filed in PubChem BioAssay.
Tau fibril FP: qHTS for Inhibitors of Tau Fibril Formation, Fluorescence Polarization; Potency, µM (highest dose often 57.7 µM), usual class: inhibitors; AID 1468, 2008; 280,000 compounds, 0.39% hits; K18 P301L tau heparin fibrillization, Alexa594 FP, 6 h; note: nearly all actives have a fitted effect of over 55% in size
Target sequence (P10636 561-689 P618L limits assumed): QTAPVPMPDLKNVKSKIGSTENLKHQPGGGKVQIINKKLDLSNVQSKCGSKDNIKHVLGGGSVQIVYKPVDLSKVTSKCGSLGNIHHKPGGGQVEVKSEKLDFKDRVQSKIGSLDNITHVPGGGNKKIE
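Human tau K18 […] P301L fragment, 15 uM unlabeled plus 0.24 uM Alexa 594-labeled tau (final), with compound and 20 uM heparin in 100 mM sodium acetate pH 7; 6 hr at 37 C, then Alexa 594 FP read.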
PLK1 PBD block: qHTS for Inhibitors of PLK1-PDB (polo-like kinase 1 - polo-box domain): Primary Screen | Serine/threonine-protein kinase PLK1 (Homo sapiens), P53350 | Plk1 PBD binding of FITC phosphopeptide, fluorescence polarization | Potency, µM, hits mostly inhibitors | 360,000 compounds, 2.8% hits; note: series mostly up to about 57 µM; nearly all actives have a fitted effect of over 65% in size
Tau fluor cs: Counterscreen qHTS for Inhibitors of Tau Fibril Formation, Fluorescence Polarization; tau K18 P301L Alexa594 fluorescence, heparin fibrillization; Potency, µM (series often up to 57.7 µM); 280,000 compounds, 0.93% hits; AID 1463, 2008; note: nearly all actives have a fitted effect of over 55% in size
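Human tau K18 P301L (15 uM unlabeled, 0.24 uM Alexa 594-labeled) in 100 mM sodium acetate pH 7 with 20 uM heparin, 6 hr at 37 C. ThT 30 uM added, 1 hr ambient; Alexa 594 FP and total fluorescence read at 555/632 nm.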
VDR inh: Inhibitors of the vitamin D receptor (VDR): qHTS; Vitamin D3 receptor (Homo sapiens), P11473; VDR-SRC2-3 peptide fluorescence polarization, 2 h; Potency, µM, most hits filed as inhibitors; 400,000 compounds, 0.93% hits
Target sequence (P11473 whole entry, looked up): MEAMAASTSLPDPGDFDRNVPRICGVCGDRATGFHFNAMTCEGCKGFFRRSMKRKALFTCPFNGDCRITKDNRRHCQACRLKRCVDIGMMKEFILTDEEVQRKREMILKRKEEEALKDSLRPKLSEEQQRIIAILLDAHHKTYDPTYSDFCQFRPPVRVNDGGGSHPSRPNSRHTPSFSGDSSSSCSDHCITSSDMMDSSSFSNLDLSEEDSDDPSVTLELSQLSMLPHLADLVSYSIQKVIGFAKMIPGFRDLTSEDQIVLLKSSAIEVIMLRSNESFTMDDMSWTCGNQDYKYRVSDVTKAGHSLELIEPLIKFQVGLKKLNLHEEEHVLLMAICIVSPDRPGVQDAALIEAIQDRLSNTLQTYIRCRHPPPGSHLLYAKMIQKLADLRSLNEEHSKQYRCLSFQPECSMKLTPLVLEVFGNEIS
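Two reagent solutions held at 4 deg C in the dark were dispensed, compounds pinned at 23 nl, and the mixture incubated 2 h at room temperature. Read-out: fluorescence polarization of VDR–SRC2-3 peptide binding.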
Sfp PPTase inh: qHTS Assay for Inhibitors of Bacillus subtilis Sfp phosphopantetheinyl transferase (PPTase); Biochemical Sfp PPTase activity, qHTS; 310,000 compounds, 3.5% hits; 4'-phosphopantetheinyl transferase ffp (Bacillus subtilis), Q9F4F7; Potency, µM, usual class: inhibitors;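 note: the enzyme is Sfp with the accession as filed and its product quenches rhodamine fluorescence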
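Sfp 15 nM + cpd, 15 min RT; start w/ rhodamine-CoA 5 uM, BHQ-2-YbbR 12.5 uM (final); 50 mM Hepes pH 7.6, 10 mM MgCl2, 0.01% NP-40, 0.01% BSA; read 525/598 nm at 0 and 30 min.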
Tau fibril ThT: qHTS for Inhibitors of Tau Fibril Formation, Thioflavin T Binding; Potency, µM (top dose mostly 57.4 µM), usual class: inhibitors; recombinant tau K18 P301L (four-repeat tau fragment), heparin-induced fibrillization, ThT fluorescence; 270,000 compounds, 2.1% hits; note: nearly all actives have a fitted effect of over 55% in size
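Tau K18 P301L fragment (15 uM unlabeled plus 0.24 uM Alexa 594-labeled) in 100 mM sodium acetate pH 7 with compound, fibrillization induced by 20 uM heparin for 6 hr at 37 C. Thioflavin T (30 uM) added, fluorescence read after 1 hr (ex 450, em 510 nm).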
A number is an active result; 0 = inactive; ? = inconclusive; - = no result given; [ ] = remark or other dose. In the library only some 6% were active in any assay of this set; here they are far more common. Calls come from the whole dose curve; as a rule, active = well fitted curve in the direction sought with a large enough effect; inconclusive = small, poorly fitted or top-dose-only effect, or another doubt; inactive = no such curve, though single readings can be large; an effect the other way counts as inactive or inconclusive.

SMILES | Tau fibril FP | PLK1 PBD block | Tau fluor cs | VDR inh | Sfp PPTase inh | Tau fibril ThT
COc1ccccc1NC(=S)N=Nc1c(O)[nH]c2ccc(Br)cc12 | 0 | 0 | ? | 0 | 0 | ?
Cc1ccc(S(=O)(=O)Nc2cc(=O)[nH]c(SCC(=O)Nc3cccc(C)c3)n2)cc1 | 16µM | 0 | ? | 0 | 0 | -
Cc1nnc(N2C(=O)c3oc4ccccc4c(=O)c3C2c2ccc(F)cc2)s1 (stereo not given) | 0 | - | 0 | 0 | - | 0
CCc1ccccc1NC(=O)Nc1cc(C(=O)NCc2ccc(C)cc2)ccc1N1CCCC1 | 0 | - | 0 | 0 | - | 0
CCOC(=O)C1Nc2ccccc2C2C(O)C(O)CC12 (stereo not given) | - | 37.7µM | - | 0 | - | -
Cc1ccc(C(=O)N2CCC(N3CCC(C(=O)N4CCOCC4)CC3)CC2)cc1 | - | 0 | - | - | - | -
COc1cc2cc(CCCOC(=O)CCCC(=O)O)oc(=O)c2cc1OC | - | 0 | - | 0 | - | -
Cc1nc(N2CCN(Cc3ccc(Cl)cc3)CC2)c2oc3ccccc3c2n1 | 0 | 0 | 0 | 0 | 22µM | ?
CN(C)c1ccc(C(c2nnnn2C(C)(C)C)N2CCN(C(=O)c3ccco3)CC2)cc1 (stereo not given) | 0 | 0 | ? | 15.8µM | 0 | 15.8µM
COc1ccc(-n2c(=S)[nH]c3sc4c(c3c2=O)CCN(C)C4)cc1 | 0 | - | ? | - | ? | -
CCC(CC)C(=O)c1c[nH]c(C(=O)NCCc2ccccn2)c1 | 0 | 27µM | 0 | 0 | 0 | 0
O=C(CN1CCN(c2ccc(O)cc2)CC1)Nc1cc(S(=O)(=O)N2CCCCC2)ccc1Cl | 0 | 0 | ? | 0 | 56µM | ?
CCc1ccc(Cn2ncc3c(C(=O)O)cc(C)nc32)cc1 | - | 27µM | - | 0 | - | -
Cn1c(SCC(=O)N2CCc3ccccc32)nc2cccnc21 | 0 | 24µM | 0 | 0 | 0 | ?
COc1cccc(-c2nc3c(c(SCC(=O)Nc4cccc(C)c4C)n2)Cc2c(CO)cnc(C)c2O3)c1 | 0 | - | 0 | 0 | - | 0
Cc1cccc(/C=N/NC(=O)c2ccc(Br)cc2)c1 | 0 | 0 | 0 | 0 | 0 | 0
Cc1cc(N)c2cc(NC(=O)/C=C/c3ccccc3Cl)ccc2n1 | ? | 0 | 0 | 0 | 25µM | ?
CCOC(=O)c1c(C2COc3ccccc3O2)csc1NC(=O)c1ccccc1 (stereo not given) | 0 | 0 | 0 | 0 | 0 | 0
CC1(C)CC(=O)C(C=NCCO)=C(O)C1 | 0 | 27µM | 0 | 0 | 0 | 0
COc1ccc(NC(=O)N2CC3(CCN(C(=O)c4c(C)noc4C)CC3)C2)cc1 | - | - | - | 0 | 0 | -
C(=N\N(Cc1ccccc1)c1ccccc1)/c1cccnc1 | 0 | 0 | 0 | 0 | 0 | ?
Cc1cccc(CN2CCN([C@@H](c3ccccc3)c3ccc(Cl)cc3)CC2)c1 | - | - | - | 0 | 0 | -
O=C(Nc1ccccc1C(=O)Nc1nnc(C(F)(F)F)s1)c1ccccc1Cl | 0 | 26.7µM | ? | 0 | 0 | 0
Cc1cc(/C=c2/sc3nc4ccccc4n3c2=O)c(C)n1-c1ccccn1 | 0 | 0 | 0 | 0 | 0 | ?
Cn1cc(Br)c(C(=O)NC(=S)N2CCN(c3ccccn3)CC2)n1 | 0 | 0 | 0 | 0 | ? | 0
SMILES | Tau fibril FP | PLK1 PBD block | Tau fluor cs | VDR inh | Sfp PPTase inh | Tau fibril ThT
COc1ccc(C2CC(=O)C(C(c3ccc(O)cc3)C3C(=O)CC(c4ccc(OC)cc4)CC3=O)C(=O)C2)cc1 (stereo not given) | 0 | - | 0 | - | 35µM | ?
OC[C@H](O)[C@H](O)[C@@H](O)[C@@H](O)[C@@H]1SC(c2ccccc2)=NN1c1ccccc1 | 0 | ? | 0 | 22µM | 0 | ?
O=C(N/N=C/c1coc2ccc(Cl)cc2c1=O)c1cc(O)cc(O)c1 | - | 27µM | - | 0 | 0 | -
c1ccc2c(-n3ccnc3)nc(-c3ccoc3)nc2c1 | ? | - | 0 | 31.6µM | 0 | ?
COC(=O)CCN(C)CCC(=O)OC | 0 | 0 | 0 | 0 | 0 | 0
Cc1nnc2n(C3CCCCC3)c(=O)c3c4c(sc3n12)CCC4 | 0 | - | 14µM[quencher] | - | 0 | 13µM
Cc1cc(NC(=O)CCC(=O)N(CC2CCCO2)C(C(=O)NC2CCCC2)c2cccnc2)no1 (stereo not given) | 0 | 26.7µM | 0 | 0 | 0 | 0
COc1ccc(NC(=O)c2c(NCc3ccc(OC)c(OC)c3OC)sc3c2CCC3)c(OC)c1 | 0 | - | ? | 0 | - | 14µM
COc1ccc(C(=O)NCc2c(C)nn(Cc3ccccc3)c2C)cc1S(=O)(=O)N1CCOCC1 | - | 0 | - | 0 | - | -
Fc1cc2nccnc2cc1N1CCSCC1 | 0 | 0 | 0 | 0 | 0 | 0
O=C1OC2(c3ccccc31)c1ccccc1-c1ccccc12 | - | 0 | - | 0 | - | -
O=C1C(=O)c2ccccc2C(O)=C1CC=C(Cl)Cl | - | 0 | - | 0 | - | -
COc1ccc(C(C(=O)Nc2ccc(F)cc2)N2CCN(C(=O)c3ccco3)CC2)cc1 (stereo not given) | - | 0 | - | - | - | -
CCC/C(=N/NC(=O)c1nnn(-c2nonc2N)c1CN1CCCCC1)c1ccccc1 | - | 27µM | - | 0 | - | -
COc1cc(-c2nc3ccc(C)cn3c2Nc2ccc3c(c2)OCCO3)ccc1O | 0 | 0 | 16µM[quencher] | 0 | 0 | ?
CCC(CC)C(=O)Nc1ccc(OCc2cc(=O)n3ccc(C)cc3n2)cc1 | 0 | - | 0 | 0 | - | 0
COC(=O)[C@@]1(Cc2ccccc2)[C@H]2c3cc(C(=O)N(C)C)n(Cc4nc5ccccc5[nH]4)c3C[C@H]2CN1C(=O)c1ccccc1 | 0 | - | 0 | - | 0 | ?
Cc1ccc(C(=O)N2CCN(c3ccc([N+](=O)[O-])c(NCc4cccnc4)c3)CC2)cc1 | 0 | 0 | 0 | 0 | 0 | 13µM
Cc1cccnc1NC(=S)NCc1ccco1 | 0 | 0 | 0 | 0 | 15.8µM | 0
CO[C@H]1C=CO[C@@]2(C)Oc3c(C)c(O)c4c(O)c(c(C=NN5CCN(C6CCCC6)CC5)c(O)c4c3C2=O)NC(=O)C(C)=CC=C[C@H](C)[C@H](O)[C@@H](C)[C@@H](O)[C@@H](C)[C@H](OC(C)=O)[C@@H]1C | 0 | - | 0 | - | 0 | 17.8µM
CCOC(=O)Cn1c(=O)n(C2CCCCC2)c2nc(-c3cccc(C)c3)nc(C(N)=O)c21 | 0 | - | 0 | 0 | - | 0
Nc1ncc(Br)cc1S(=O)(=O)Nc1cc(C(F)(F)F)cc(C(F)(F)F)c1 | - | 30µM | - | ? | 0 | -
CCOC(=O)c1c(C)[nH]c(CCC(=O)Nc2c(C)cccc2CC)c1C | 0 | - | 0 | 0 | - | 0
N#CC(C#N)=C1NC2(CCCCC2)Cc2ccccc21 | 0 | 0 | 0 | 0 | 0 | 0
O=C(NCCc1ccccc1)c1ccc(NCC2CCCO2)c([N+](=O)[O-])c1 (stereo not given) | 0 | 0 | 0 | 0 | 0 | 16µM
O=C(O)COc1ccc(/C=N/NC(=O)c2ccc(-c3csc(Nc4ccc(Cl)cc4)n3)cc2)cc1 | 0 | ? | ? | 0 | 45µM | ?
COC(=O)c1ccccc1NC(=O)CSc1nc(-c2ccccc2)cc(C(F)(F)F)n1 | 0 | - | 0 | 0 | - | 0
COc1cc2[nH]c(=S)n(CCN3CCOCC3)c(=O)c2cc1OC | 0 | 0 | 0 | 0 | 17.8µM | 0
O=C(Nc1ccccc1)[C@@H]1[C@@H]2C(=O)N(c3ccc(F)cc3)C(=O)[C@@H]2[C@H]2C=CC=NN21 | 0 | 0 | 0 | 0 | 35.5µM | ?
CCCC(=Nc1ccccc1)C1=C(O)C(C(=O)OC)C(C)(C)CC1=O (stereo not given) | 0 | 0 | 0 | 0 | 0 | 0
